{"source": "PubChem BioAssay (NCI)", "note": "This is part of a sample that, as a whole, favours compounds with a hit. Of some 83,000 tested, about 20% had one in any assay.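 Interpretation: 100, growth as untreated; towards 0, rising growth inhibition; 0, no net growth; 0 to -100, cell death. Compounds scoring below 10 were considered active.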 A number with no mark means an inactive call. Calls of active or inactive are those of the source.", "data": [{"test_system": "LOX IMVI melanoma", "assay": "NCI-60 one-dose screen, 48 h (100 = growth as untreated, 0 = no growth, -100 = all killed)", "conditions": "10 µM unless noted", "experimental": "Growth inhibition of the LOX IMVI human tumor cell line is measured as a screen for anti-cancer activity. Cells are grown in 96 well plates and exposed to the test compound for 48 hours. Compounds are tested at a single concentration, which is 10^-5 M for most compounds. The reported endpoint is percent growth (GI% or GIPRCNT), where numbers from 0 - 100% represent growth inhibition, and numbers from -100% - 0 represent cell death. For example, a value of 40 represents 60% growth inhibition. A value of 0 means no net growth occurred over the course of the experiment. A value of -40 indicates 40% of cells at the beginning of the experiment died by the end of the experiment. A value of -100 means all cells are dead at the end of the experiment.\nNCI-60 Human Tumor Cell Lines Screen was performed using the standard one-dose NCI protocol, which is described in more detail at https://dtp.cancer.gov/discovery_development/nci-60/default.htm.\nCompounds with GIPRCNT values below 10 were considered active. Activity score was based on GIPRCNT using the following formula: […]\nScore is 0 for GIPRCNT values of 100 or above, 50 for GIPRCNT values of 0, and 100 for GIPRCNT values of -100.", "values": [{"compound": "O1[As]2O[As]3O[As]1O[As](O2)O3", "growth": "0.399% (active)"}, {"compound": "CC(C)CCC[C@@H](C)[C@H]1CC[C@H]2[C@@H]3CC=C4C[C@@H](OC(=O)Cc5ccc(N(CCCl)CCCl)cc5)CC[C@]4(C)[C@H]3CC[C@]12C", "growth": "104%"}, {"compound": "C/C1=C/C(=O)O[C@@H]2C[C@@H](CC[C@H](C)/C=C\\C=C\\CC1)O[C@@](OCCc1ccccc1)([C@@H]1CSC(=O)N1)C2", "growth": "4.46% (active)"}, {"compound": "CCOc1cc(/C=N\\Nc2nnc(C)n2N)c(C)cc1N(CCCl)CCCl", "growth": "1.98% (active)"}, {"compound": "CCCCCCCC(=O)OCC/C=C/C1OC1C1OC(=O)/C=C\\C=C\\c2nc(oc2C)/C=C(/C)CCC2OC2C1OC(=O)NC(C)=O", "note": "(stereo not given)", "growth": "-21.6% (active)"}, {"compound": "COc1cc(CNCCc2ccc(Cl)cc2)cc(OC)c1O", "growth": "70.7%"}, {"compound": "CCOC(=O)c1cnc(SCc2ccc(Cl)c(Cl)c2)nc1N1CC1", "growth": "23.7%"}, {"compound": "O=CN1N=C(c2ccccc2)CC1c1sc(N(CCCl)CCCl)nc1Cl", "note": "(stereo not given)", "growth": "98.6%"}, {"compound": "CCC(CO)NC1CCCCC1", "note": "(stereo not given)", "growth": "27.9%"}, {"compound": "NC(=O)NC(=O)CI", "growth": "-67.3% (active)"}, {"compound": "COC(=O)C[Se]C(=O)c1ccccc1OC(C)=O", "growth": "59.6%"}, {"compound": "CC(=O)OC1CCC2(C)C(=CCC3C4CC(CN5CC5)C(=O)C4(C)CCC32)C1", "note": "(stereo not given)", "growth": "44.1%"}, {"compound": "Nc1cccc2c1Oc1ccccc1O2", "growth": "93.1%"}, {"compound": "CC(C)OC(=S)[S-].[Au+].c1ccc([PH+](c2ccccc2)c2ccccc2)cc1", "growth": "-64.9% (active)"}, {"compound": "COc1ccc(CN2CCN(Cc3ccccc3)CC2)c(O)c1", "growth": "92.1%"}, {"compound": "CC(=O)[O][Hg][c]1nc2c(c(=O)n(C)c(=O)n2C)n1C", "growth": "-28.5% (active)"}, {"compound": "CC(C)C1c2ccc(O)cc2Oc2nc(N)c(C#N)c(N)c21", "note": "(stereo not given)", "growth": "103%"}, {"compound": "CNC(=O)Oc1cccc(OC)c1", "growth": "100%"}, {"compound": "COc1ccc(OC)c(/C=C(/C)[N+](=O)[O-])c1", "growth": "-88.6% (active)"}, {"compound": "CC[C@H](C)[C@H](NC(=O)Nc1ccccc1)C(=O)N(C)[C@H](C[C@@H](OC(C)=O)c1nc(C(=O)N[C@@H](Cc2ccccc2)C[C@H](C)C(=O)OC)cs1)C(C)C", "growth": "23.9%"}, {"compound": "C#CC1(O)CCC2(C)C(CCC3C4CCC(=O)C4(C)CCC32)C1", "note": "(stereo not given)", "growth": "96.6%"}, {"compound": "CCN(CC)c1ccc(C=C2C(=O)NC(=S)NC2=O)cc1", "growth": "80%"}, {"compound": "Cc1ccc2oc(=O)c3c(c2c1)OC(N)=C(C#N)C3c1ccco1", "note": "(stereo not given)", "growth": "96.8%"}, {"compound": "[N-]=[N+]=NC(C(=O)O)c1ccccc1", "note": "(stereo not given)", "growth": "100%"}, {"compound": "CC1(C)N=C(N)N=C(N)N1c1ccc(CCCCc2ccc(Cl)cc2S(=O)(=O)F)c(Cl)c1", "growth": "13.3%"}, {"compound": "Oc1ccc(Br)cc1CN1CCN(Cc2ccc(Cl)cc2)CC1", "growth": "19.7%"}, {"compound": "Cc1cc(NC(=O)NCCOc2ccc(N3C(N)=NC(N)=NC3(C)C)cc2Cl)ccc1S(=O)(=O)F", "growth": "12.8%"}, {"compound": "O=C(CC1(O)C(=O)Nc2ccc(F)cc21)c1ccc(C(=O)NCC2CCC3(CC2)OOC2(CCCCC2)OO3)cc1", "note": "(stereo not given)", "growth": "39.1%"}, {"compound": "CCCCOC(=O)c1ccccc1C(=O)O.CCCCOC(=O)c1ccccc1C(=O)O.[Cu+2]", "growth": "89.4%"}, {"compound": "CC1CC=CCC12C(=O)NC(=S)NC2=O", "note": "(stereo not given)", "growth": "106%"}, {"compound": "NC(=O)SCC(=O)Nc1ccc([As](=O)(O)O)cc1", "growth": "68.8%"}, {"compound": "NC(=O)OCC(CO)(c1ccccc1)c1ccccc1", "growth": "98.7%"}, {"compound": "CC(=O)N1N=C(c2ccccc2)CC1c1sc(N(CCCl)CCCl)nc1Cl", "note": "(stereo not given)", "growth": "103%"}, {"compound": "COc1ccc(/C=C\\c2cc(OC)c(OC)c(OC)c2)cc1N/C=C\\C(=O)c1c[nH]c2ccccc12", "growth": "19.6%"}, {"compound": "COc1ccc(C2=NN(c3ccccc3)C(c3sc(N(CCCl)CCCl)nc3Cl)C2)cc1", "note": "(stereo not given)", "growth": "89.8%"}, {"compound": "CC(=O)O[C@H]1CCC2C3CCC4=C/C(=N/O)CCC4(C)C3CCC21C", "note": "(stereo not given in full)", "growth": "93%"}, {"compound": "O=C1NC(=O)C(Cc2ccccc2)(Cc2ccccc2)C(=O)N1", "growth": "90.4%"}, {"compound": "CC(C)CCC1(CCO)C(=O)NC(=S)NC1=O", "growth": "104%"}, {"compound": "CC1(C)CC2(CC(C)(C)c3cc(O)c(O)cc32)c2cc(O)c(O)cc21", "growth": "94.8%"}, {"compound": "CCOCC1(CCc2ccccc2)C(=O)NC(=S)NC1=O", "growth": "94.9%"}]}]}
